Only a selection was taken, and hits are over-represented in it overall.
Pf Dd2 growth = blocks in vitro growth of P. falciparum Dd2; P. falciparum Dd2 growth, SYBR Green, 72 h; Potency, µM (titrated, usually from 28.9 µM), actives largely listed as inhibitors; actives 4.3% (n = 120,000); active = well fitted inhibition curve with a large enough effect; note: nearly all actives have a fitted effect of over 65% in size
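Infected erythrocytes (Dd2, 0.3% parasitemia, 2.5% hematocrit final) are added to compound in RPMI-1640/Albumax II medium, grown 72 h at 37C in low oxygen, then lysed with saponin/Triton-X containing SYBR Green and read by fluorescence.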
Numbers stand for hits; n = inactive; [ ] = remark or other dose.

SMILES	Pf Dd2 growth
CCCN1C(CC(C)C)=NS(=O)(=O)c2cc(NC(=O)c3cccs3)ccc21	0.112µM
Cc1ccc(OCC(O)Cn2c(=N)n(CCN3CCCCC3)c3ccccc32)cc1 (stereo not drawn)	2.82µM
CCOC(=O)c1ccc(N2C(=O)c3n[nH]c(-c4cccs4)c3C2c2cccc(OC)c2)cc1 (stereo not drawn)	3.5µM
Cc1ccc(C(=O)N2CCCCCCNC(=O)[C@@H]3C[C@@H](c4nc(C(C)C)no4)C[C@@H]32)s1	n
CC(C)(C)C1CCc2c(sc(NC(=O)c3ccncc3)c2C(=O)Nc2ccccc2Cl)C1 (stereo not drawn)	n
COc1ccc(C(=O)N2CCOCC3(C2)CN(c2nccs2)C3)cc1OC	n
CCCc1ncncc1C(=O)N[C@H]1CN(S(C)(=O)=O)C[C@@H]1C(C)C	n
COc1ccc(C(CC(=O)N2CCC(OC)CC2)c2ccccc2)cc1 (stereo not drawn)	n
COc1ccc(NC(=O)c2cc3c(=O)n(C)c4ccccc4c3s2)cc1Cl	n
OCC1CN(c2ccncn2)CC12CCN(Cc1ccncc1F)CC2 (stereo not drawn)	n
Cc1cc2nc3n(c(=O)c2n1CC(=O)Nc1cccc(C#N)c1)CCCCC3	n
COc1ccc(CCC(=O)N2CCCN(c3cc(-c4ccc(Br)cc4)[nH]n3)CC2)cc1	n
COc1ccc(CN2CCN3C(=O)N(C4CCOCC4)C[C@H]3C2)cc1	n
COC[C@@H]1CN(C(=O)COc2ccccc2)C[C@H]1c1nc(C2CC2)no1	n
O=C(COc1ccc(-c2nnc3n2CCCC3)cc1)N1CCN(c2ccc(F)cc2)CC1	3.2µM
CCOC(=O)c1c(NC(=O)COc2ccc(Br)cc2)sc(C(C)=O)c1C	n
Cc1occc1C(=O)N1CCC2(CCCN(Cc3cccnc3)C2=O)C1 (stereo not drawn)	n
Cc1ccc(-c2nnc(Nc3ccc(Cl)cc3)c3ccccc23)cc1S(=O)(=O)NCC1CCCO1 (stereo not drawn)	n
CCOC(=O)C1CCN(S(=O)(=O)c2cc3c4c(c2)C(C)C(=O)N4CCC3)CC1 (stereo not drawn)	n
CCOc1ccc(C(=O)Nc2cccc(-c3nnc4n3CCCC4)c2)cc1	1.6µM
O=C(c1ccoc1)N1CCC(Oc2ccccc2-c2nc(C3CCOCC3)no2)C1 (stereo not drawn)	n
O=C(C1CC1)N1CCCN(Cc2ccc3c(c2)OCO3)c2ccccc21	8.91µM
CC(C)c1nc2c(c(-c3ccc(O)cc3)n1)CN(Cc1ccccc1)CC2	n
CC(C)C1CN(C(=O)CCn2ccc(=O)[nH]c2=O)CCC(=O)N1CC1CC1 (stereo not drawn)	n
COc1ccc(Cn2c(C3CCN(C(=O)Cc4cccc(C)c4)CC3)n[nH]c2=O)cc1	n
SMILES	Pf Dd2 growth
COc1ccc(Nc2ncnc3sc4c(c23)CCCC4)cc1	n
COC[C@@H]1CN(C(=O)c2ccc(OC)nc2)C[C@H]1c1ccncc1	n
COc1ccc(C(CNC(=O)c2ccc(F)cc2)N2CCCC2)cc1 (stereo not drawn)	n
CC(C)C1CNC(Cc2ccccc2)CN1C(=O)OC(C)(C)C (stereo not drawn)	8.91µM
Cc1cc(C)n(Cc2cc(C(=O)N3C[C@H]4CC[C@H]3C4)n[nH]2)n1	n
Cc1c(C#N)c2ccccc2n1CC(=O)NC1CCOC2(CCOCC2)C1 (stereo not drawn)	n
CCOc1ccccc1NC(=O)Cn1c(N2CCC(C)CC2)nc(C)cc1=O	11µM
CCOC(=O)C1CCCN(c2ncnc3c2cnn3-c2ccc(C)c(Cl)c2)C1 (stereo not drawn)	n
CCCOc1ccc(C2c3c(-c4ccccc4O)n[nH]c3C(=O)N2CCc2ccccc2)cc1OCC (stereo not drawn)	4.47µM
CN(C(=O)c1cc(F)ccc1Cl)C1CCc2nn(C)c(=O)n2CC1 (stereo not drawn)	n
Cc1scc(CN2CCN(c3ccc(F)cc3)CC2)c1C	n
Cc1ccc(OCC(=O)N2CCCN(S(C)(=O)=O)c3ccccc32)cc1	n
COc1ccc(-c2cn3c(n2)sc2cc(C(=O)Nc4cccc(OC)c4)ccc23)cc1	n
CCc1ccc2oc(C(=O)Nc3nc(-c4ccccc4)ns3)c(C)c2c1	n
CCOc1ccc(C(=O)N2CCCC3(C2)Nc2cccnc2NC3=NC2CCCC2)cc1 (stereo not drawn)	n[5.79 µM]
COC(=O)c1c(NC(=O)COc2ccc(OC)cc2)sc2c1CCC(C)C2 (stereo not drawn)	n
CCOc1ccccc1CNC(=O)c1cn(-c2ccc(OC)cc2)c(=O)c2ccccc12	8.9µM
COCCn1nc2n(c1=O)CCN(Cc1ccc3[nH]ccc3c1)CC2	n
O=C(c1ccc2c(c1)N(Cc1cccc(F)c1)C(=O)c1ccccc1S2)N1CCOCC1	n
CC(C)n1cnnc1CC1CCN(C(=O)C2(c3ccccc3)CC2)C1 (stereo not drawn)	n
COCCn1c(=O)c2c(n1Cc1ccccc1)CN(Cc1ccc(C(C)C)cc1)CC2	n
CCn1cc2nc(SCc3ccc(F)cc3)n(Cc3ccc(Cl)cc3)c(=O)c2n1	n
CC(C)Cc1cc(CNC(=O)C(c2ccccc2F)N(C)C)on1 (stereo not drawn)	n
COc1ccccc1CC(=O)NC1CCN(c2cc(C(F)(F)F)ncn2)CC1	n
Cc1cc(CN(C)C(=O)CC(c2cccc(O)c2)c2ccccc2Cl)n[nH]1 (stereo not drawn)	n
SMILES	Pf Dd2 growth
COc1ccccc1C(O)c1nc(Nc2ccc(C(C)C)cc2)n[nH]1 (stereo not drawn)	n
O=C(c1ccc(Cl)cc1)N1CC2(CCN(C3CCCCC3)C2)Cc2ccccc21 (stereo not drawn)	10µM
NC(=O)[C@H](Cc1ccc(O)cc1)NC(=O)C1=C[C@@H](NC(=O)c2cnccn2)[C@@H](O)[C@H](O)C1	n
O=C1CCCN1C1CCN(Cc2cccnc2)CC1	n
COCCn1c(COc2c(C)nc(C)nc2C)nnc1C1CC(N)C1 (stereo not drawn)	n
COc1ccccc1CCC(=O)N1CC[C@@H]2CN(S(C)(=O)=O)[C@@H]2C1	n
Cc1cc(S(=O)(=O)N2CCCC(Cn3c(C)nc4cccnc43)C2)ccc1Cl (stereo not drawn)	n
COc1ccc(-c2cc(-c3cnc4[nH]ccc4c3)cn3cncc23)cc1	6.3µM
CC(C)c1ccc(NC(=O)CN2C(=O)C(c3ccccc3)=NC2(C)C)cc1	n
Cc1nc([C@H]2CCN(Cc3ccccc3)C[C@H]2NC(=O)C2CCOCC2)n[nH]1	n
COc1cc(Cl)c(C)cc1NC(=O)CN1C(=O)NC2(CCS(=O)(=O)CC2)C1=O	n
COc1ccccc1C(=O)N1c2ccccc2C(C)(c2ccc(Cl)cc2)CC1(C)C (stereo not drawn)	8.9µM
COc1ccc(Nc2ccc3c(n2)CN(Cc2ccc(F)cc2)C(=O)CO3)cn1	n
Cc1cccc(C(=O)N2CCC(C(NC(=O)CC(C)C)C(=O)N3CCCCC3)CC2)c1 (stereo not drawn)	n
Cc1cccc(Nc2nc(N)nc(CN3CC[C@@H](N)[C@H](O)C3)n2)c1	n
Cc1ccc(Cn2c(C(=O)Nc3cccc(Cl)c3)cc3sccc32)cc1	n
O=C(c1ccc(Cl)cc1)N1CC2(CCN(C3COC3)CC2)Cc2ccccc21	n

Screening results: PubChem BioAssay, National Center for Advancing Translational Sciences (NCATS)
